Test results from patent US20210230599, “STEM-LOOP COMPOSITIONS AND METHODS FOR INHIBITING INTERLEUKIN-8” (VITRISA THERAPEUTICS, INC., published 2021).

Biological target: Interleukin-8 (IL8, CXCL8), C-terminal His-tagged (Homo sapiens, UniProt P10145 SEQ:1-72)
Experiment: competition; competition TR-FRET; G18U
Details: tags: C-terminal 6xHis (Sino Biological); ssRNA; 2'-F G, 2'-OMe A/C/U, 5' C6NH2, 3' idT
Method: To better understand the sequence requirements and to confirm the stem structures of members of the Aptamer 3 family as determined from sequence covariation analysis from both the primary and secondary (degenerate) selections, a series of variants which included mutations and deletions to the predicted stems were synthesized and screened (Table 24). Activity of each of these variants were tested using a time resolved competition TR-FRET assay in which the labeled parent Aptamer 3 was competed with increasing concentrations of unlabeled variants for binding to IL8 (FIG. 14). Briefly, 2-fold dilutions of thermally equilibrated aptamers were made in TR-FRET Buffer (50 mM MOPS, pH 7.4, 125 mM NaCl, 5 mM KCl, 50 μM CHAPS, 0.1 mg/mL BSA, 1 mM CaCl₂, and 1 mM MgCl₂). 5 μL of aptamer or control solution was added to 5 μl mix of 10 nM C-terminal His-tagged-IL8, 60 nM ALEXA FLUOR® 647-labeled Aptamer, and 5 nM anti-His-Eu (Perkin Elmer) in a black wall low volume 384 well plate (Greiner). For control, 5 μl of 1000-fold excess of unlabeled parent aptamer or 5 μl TR-FRET buffer alone was added to the mix of ALEXA FLUOR® 647-labeled aptamer, His-IL8, and anti-His-Eu. The plate was covered with a plate seal and subsequently incubated in the dark for 1 hour at room temperature. The plate was read on a Biotek CYTATION™ 5 plate reader. […]

Sequence	binding signal [fold worse than Aptamer 3]
UGAUGACGGUAGAUUACUGGUAGAGUGACCGCAUCU	> 10
